Experimental data: PubChem BioAssay AID504834 (National Center for Advancing Translational Sciences (NCATS), 2011)
Hit rate of the full screen: of about 320,000 compounds, about 22,000 (6.9%) were called active. About 27% were inconclusive and are not listed. Calls follow the shape of the dose curve; as a rule, active = well fitted inhibition curve with a large enough effect; inconclusive = small, poorly fitted or top-dose-only effect, or another doubt; inactive = no such curve, though single readings can be large or run the other way. What follows is part of a selection rich in actives, with near analogues and random picks from the rest. A call without a number means that no potency is given here.

assay: Primary qHTS for delayed death inhibitors of the malarial parasite plastid, 96 hour incubation; settings: P. falciparum luciferase reporter growth; series mostly up to 28.7 µM
From the text: The goal of this screen is to discover new antimalarial compounds that act by inhibiting the development of the apicoplast in the malarial parasite Plasmodium falciparum. The biochemical processes that make this organelle essential for erythrocytic stage parasites are not well understood. However, antibiotics such as azithromycin and tetracycline, which target the apicoplast translational machinery, have a potent antimalarial effect.
We have developed a cell-based assay that measures parasite growth based on the expression of an integrated copy of a firefly luciferase reporter. To detect small molecules that cause this "delayed death" phenotype, erythrocytes infected with the luciferase-expressing parasites were incubated with compounds for either one or two generations, corresponding to 48 and 96 hours, respectively. Compounds that inhibit parasite growth in the second generation, but not the first, should be enriched in antimalarials that target the apicoplast. Growth inhibition is detected by a decrease in luciferase activity.
Assay Provider: David Fidock and Eric Ekland, Columbia University
Keywords: NIH Roadmap, MLPCN, MLI, MLSMR, qHTS, NCGC, qHTS, malaria, luciferase, viability
Four microliters of infected erythrocytes (2% hematocrit, 0.05% parasitemia final concentration) in culture medium were dispensed and the plates incubated for 96 hours at 37 C in 5% CO2. Two microliters of luciferase detection reagent was added and luminescence was detected by a ViewLux (PerkinElmer) reader.
Potency is read from the fitted curve at half-maximal effect.

Structure (SMILES) | Potency
O=[N+]([O-])c1ccc(N2CCN(CC(O)COc3ccccc3)CC2)cc1 (stereo not given) | inactive
O=C(COC(=O)/C=C/c1ccc2c(c1)OCO2)NC1CCS(=O)(=O)C1 (stereo not given) | inactive
CN(CC(=O)NCCc1ccccn1)S(=O)(=O)c1ccc(Cl)cc1 | inactive
CCCCCNC(=O)c1cccnc1SCC(=O)Nc1ccccc1OC | inactive
CC(Oc1cccc(Cl)c1)C(=O)Nc1ccc(S(=O)(=O)Nc2ncccn2)cc1 (stereo not given) | inactive
O=C(COc1ccccc1)Nc1ccc(N2CCN(C(=O)c3cccs3)CC2)cc1 | inactive
CCOCCCNC(=O)C(NC(=O)CNC(=O)c1ccccc1)c1ccc(OC)cc1 (stereo not given) | inactive
O=C(C1CCC1)N1CCN(S(=O)(=O)c2ccc([N+](=O)[O-])cc2)CC1 | 10.4 µM (active)
CCn1c(SCC(=O)Nc2ccccc2F)nc2c(c1=O)SC(C)C2 (stereo not given) | 11.7 µM (active)
COc1cccc(-c2nnc(NC(=O)c3ccc(S(=O)(=O)N(CC(C)C)CC(C)C)cc3)o2)c1 | 1.65 µM (active)
O=C(Nc1ccccc1N1CCOCC1)c1ccncc1 | inactive
CN1C(C(=O)NCC2CC2)CC2Cn3c(nc4ccccc43)C21 (stereo not given) | inactive
Cc1cccc(NC(=O)Nc2nnc(-c3ccccc3)o2)c1 | inactive
NC(=O)CN1CCCC1c1ccc2c(c1)OCCO2 (stereo not given) | inactive
CC(C)c1nc2cc(C(=O)NC(C)c3cnn(C)c3)ccc2o1 (stereo not given) | inactive
Cc1cc(NC(=O)CSc2nc(=O)cc(N)n2-c2ccc(F)cc2)no1 | inactive
CCOC(=O)c1c(-c2ccc(C)cc2C)csc1NC(=O)CSc1nnnn1C | inactive
Cc1nc2ccccc2c(=O)n1NC(=O)c1ccc(Cl)c([N+](=O)[O-])c1 | inactive
Cc1nn(CCCC(=O)NCc2ccccc2Cl)c(=O)c2nccn12 | 1.04 µM (active)
O=C(Nc1cccc(Cl)c1)OCc1ccccn1 | inactive
CC(C)c1nccn1S(=O)(=O)c1cc([N+](=O)[O-])ccc1Cl | 11.7 µM (active)
O=C(Nc1ccccc1Cl)Nc1cccc2cccnc12 | inactive
CC1CC(C)CN(c2ccc(S(=O)(=O)N3CCOCC3)cc2)C1 (stereo not given) | inactive
Cc1cccc(NC(=O)CN2CCN(CC(=O)NCC3(N4CCCCC4)CCCCC3)CC2)c1C | inactive
Cc1ccc2nc(S(=O)(=O)O)[nH]c2c1 | inactive
Cc1cc(OCCN2CCCC2)ccc1C(C)C | inactive
COc1ccc(C[C@H](C(=O)O)N2C(=O)c3ccc(C(=O)O)cc3C2=O)cc1 | inactive

Structure (SMILES) | Potency
CC(C)Sc1ncnc2c1cnn2-c1ccccc1 | inactive
O=C(Nc1ccc(S(=O)(=O)Nc2ncccn2)cc1)C12CC3CC(CC(C3)C1)C2 | inactive
O=C(COC(=O)c1ncc(Cl)c(Cl)c1Cl)NCc1cccs1 | inactive
O=C(NC1CC1)c1cccc(Br)c1 | inactive
CCCCC/C=C/C1=CC(=O)C[C@H](c2ccc(Cl)cc2)C1 | inactive
Cc1ccc(NC(=O)Nc2ccccc2)c(Br)c1 | 7.38 µM (active)
Cn1nnnc1SCC(=O)Nc1nc2ccccc2s1 | inactive
CCOCCCNC(=O)c1c[nH]c2cc(C)ccc2c1=O | inactive
O=C(CSc1nnc(CNC(=O)c2ccc(F)cc2)o1)Nc1ccc2c(c1)OCO2 | inactive
Oc1ccccc1-c1cc(-c2ccc(Cl)cc2)n[nH]1 | inactive
Cc1ccc(C(=O)NC2CCN(C(=O)Nc3ccccc3Cl)CC2)cc1 | inactive
Cc1c(NC(=O)C(C)Oc2cccc(Cl)c2)c(=O)n(-c2ccccc2)n1C (stereo not given) | inactive
CC(=O)Nc1ccc(NC(=O)COC(=O)c2ccccc2C(=O)c2ccccc2)cc1 | inactive
Cc1ccc(C)c(OCc2cc(C(=O)N3CCN(c4cnccn4)CC3)no2)c1 | inactive
O=C(c1ccc(S(=O)(=O)N2CCOCC2)cc1)N1CCN(c2ccccc2)CC1 | inactive
C[C@H](NC(=O)c1ccccc1)C(=O)OCC(=O)c1c[nH]c2ccccc12 | inactive
OCC[C@H]1C[C@H](O)[C@@H](O)[C@]2(CCc3ccccc3O2)O1 | inactive
COc1ccc(C(=O)NNc2cc(C)nc(NNC(=O)c3ccc(OC)cc3)n2)cc1 | inactive
NS(=O)(=O)c1ccc(CNC(=O)c2cccc(S(=O)(=O)N3CCc4ccccc43)c2)cc1 | inactive
COc1ccc(F)c(-c2nc(CN3CCC(c4ccccc4)CC3)c(C)o2)c1 | inactive
O=C(Nc1ccc(CN2CCOCC2)cc1)c1cc(Cl)ccc1Cl | inactive
O=C(CN1C(=O)NC2(CCCCC2)C1=O)NCCc1c[nH]c2ccccc12 | inactive
O=C(CCCCO)c1ccc(O)c(Cl)c1 | inactive
COc1ccc(OCCCC(=O)NCCc2ccccc2)cc1 | inactive
C#CCOCCOCCOCCNc1nc(N2CCN(C(=O)CCCCCCCCCCNC(=O)Cn3cc(CCCCCN)nn3)CC2)nc(N2CCN(C(=O)CCCCCCCCCCNC(=O)[C@H](CO)n3cc(CCCSC)nn3)CC2)n1 | 1.47 µM (active)
CS(=O)(=O)c1ccc2nc(NC(=O)c3ccc(N4CCCC4=O)cc3)sc2c1 | inactive
CCn1cc(CN2CCC(C(=O)Nc3cccc(-c4cccc(Cl)c4)c3)CC2)cn1 | inactive

Structure (SMILES) | Potency
C/C(=N\NC(=O)c1cc(-c2ccc(O)cc2)nc2ccccc12)c1cccnc1 | 9.28 µM (active)
O=C(Nc1cccc([N+](=O)[O-])c1)Nn1cnnc1 | inactive
COc1ccc(C)cc1N(C(=O)Cn1nnc(-c2ccc(C)o2)n1)C(C(=O)NC1CCCC1)c1ccncc1 (stereo not given) | 8.28 µM (active)
O=C(Nc1ccc2c(c1)CCC2)c1cccc(S(=O)(=O)N2CCN(c3ccc(F)cc3)CC2)c1 | 9.28 µM (active)
CC(OC(=O)/C=C/c1ccccc1)C(=O)NC1CCCCC1C (stereo not given) | inactive
CCOc1ccc(OCC(=O)OC(C)C(=O)NC2CCCCC2C)cc1 (stereo not given) | inactive
Cc1ccc2c(c1)N(CC(=O)N1CCOCC1)C(=O)CO2 | inactive
CN(C)c1ccc(Nc2c3c4c(cccc4n(C)c2=O)C(=O)c2ccccc2-3)cc1 | 5.22 µM (active)
Cc1cccc(C(=O)NC(=S)N(C)C2CCCCC2)c1 | inactive
Clc1ccc(CN2CCCCCC2)cc1Cl | 11.7 µM (active)
O=c1oc2ccccc2c(CNc2ccccc2)c1[N+](=O)[O-] | inactive
COc1ccccc1OCCNC(=O)CCNC(=O)c1ccccc1Cl | inactive
CC(C)C[C@@H](CO)N1CCN(Cc2ccc(O)cc2)CCC1=O | inactive
COc1cccc2c(=O)n(CC(=O)N3CCCCCC3)ccc12 | inactive
CCc1ccc(Nc2n[n+](-c3ccccc3)c(-c3cccc(Cl)c3Cl)s2)cc1 | 3.7 µM (active)
COCCOC(=O)C1=C(C)N=c2s/c(=C\c3cccs3)c(=O)n2C1c1cccs1 (stereo not given) | 8.28 µM (active)
CC(C)CN(C(=O)c1cccc(S(=O)(=O)N2CCCCC2)c1)C1CCS(=O)(=O)C1 (stereo not given) | inactive
OC(c1ccccc1)C(CN1CCOCC1)c1ccccc1 (stereo not given) | inactive
O=C(Nn1cnc2ccccc2c1=O)c1ccccc1 | inactive
O=C(NC1CCN(Cc2ccccc2)CC1)c1cc(Br)c(Br)[nH]1 | 11.7 µM (active)
O=C(NNC(=O)C1CCCC1)c1ccc(F)cc1 | inactive
O=C(NC1CCCCC1)c1ccc(-c2ccc(Cl)cc2)o1 | inactive
Cc1oc(-c2cccc(Cl)c2)[n+]([O-])c1C | 5.22 µM (active)
O=C(O)C1CCCN1S(=O)(=O)c1ccc(Br)cc1 (stereo not given) | inactive
Cc1cc(=O)oc2cc(OC(C)C(=O)NCCc3ccc(S(N)(=O)=O)cc3)ccc12 (stereo not given) | inactive
NC(=O)c1oc2ccccc2c1NC(=O)CS(=O)(=O)c1ccccc1 | inactive
NS(=O)(=O)c1cccc(NC(=O)CSc2nc3ccccc3n2-c2ccccc2)c1 | inactive

Structure (SMILES) | Potency
COc1cccc(CN2CCN(Cc3ccc4cccc(F)c4n3)CC2CCO)c1 (stereo not given) | inactive
Fc1ccc2c(c1)C(c1cccnc1)=NNC(c1cccs1)=N2 | 7.38 µM (active)
Cc1c(CC(=O)NCCCCCC(=O)O)c(=O)oc2cc3occ(-c4ccccc4)c3cc12 | inactive
CCNC(=S)N(CCN(CC)CC)Cc1cc2cc3c(cc2[nH]c1=O)OCO3 | inactive
CC1CN(C(=S)Nc2ccccc2F)CC(C)O1 (stereo not given) | inactive
N#Cc1ccc(/C=C2\CCn3c2nc2cc(C(=O)O)ccc2c3=O)cc1 | inactive
Cc1ccc(CC2C(=O)N(c3ccc(F)cc3)C(=O)C2C)cc1 (stereo not given) | inactive
Cc1c(Cl)cccc1NC(=O)NCCCN1CCCC1=O | inactive
COc1cccc(N2C(=O)CN(Cc3ccccc3)C2=S)c1 | 1.31 µM (active)
CCOc1ccc(N/C(N)=N/c2nc(C)c(C)c(=O)[nH]2)cc1 | inactive
CN(C)C(=O)N=NC(=O)N(C)C | inactive
O=C(c1ccc(Cl)s1)N(Cc1nnc(-c2ccccc2Cl)o1)C1CC1 | inactive
Cc1ccccc1C(=O)NCC(c1ccco1)N1CCc2ccccc21 (stereo not given) | inactive
O=C(c1cccc([N+](=O)[O-])c1)N1CCN(Cc2ccccc2)CC1 | inactive
CCOC(=O)CSc1nnc(-c2ccco2)n1C | inactive
CCCCN1C(=O)C(=O)N(CC(=O)Nc2cccc(C(C)=O)c2)C1=O | inactive
Cc1nc(COc2cccc(Cl)c2)sc1C(=O)/C=C/N(C)C | inactive
COc1ccc(NC(=O)CNC(=O)Cn2ccc3ccccc3c2=O)c(OC)c1 | inactive
O=C(NCCCn1ccnc1)C1CCCN(S(=O)(=O)c2cc(Cl)ccc2Cl)C1 (stereo not given) | inactive
O=C(c1cccc(N2CCCC2=O)c1)N1CCOCC1 | 6.57 µM (active)
O=S(=O)(Nc1n[nH]c(C(F)(F)F)n1)c1ccccc1 | inactive
CCNS(=O)(=O)c1ccc(NC(=O)Nc2cccc(C(F)(F)F)c2)cc1 | inactive
COC(=O)c1ccc([C@@H](O)[C@H](C)C(=O)CC(=O)OC(C)(C)C)cc1 | inactive
CSc1ccccc1NC(=O)c1cnc2sc(C)cn2c1=O | inactive
